In PubChem BioAssay (NCI):
The panel holds about 79,000 compounds, 15% with a hit somewhere; the sample as a whole holds those more often. Active and inactive are the calls of the source. Cut-off read from the data, not from the text of the source: active = growth inhibition above about 70%; inactive = the rest.

Assay: NCI Yeast Anticancer Drug Screen. Data for the rad50 strain (AID 155);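 note: 0% = growth of vehicle-only cultures of the same strain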
Details: S. cerevisiae rad50 strain growth inhibition; at 50.0 µM (retest, dose inferred, filed as 5.0); hits give high values
Procedure, shortened: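 Inhibition values express reduced yeast growth in compound-treated cultures relative to vehicle-treated controls.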
In the case of CCSC1(SCC)C(=O)OC2=C(CCCC2)C1N1CCOCC1 (configuration not stated), the growth inhibition is reported as 21% (inactive). With NC(=O)C(CCc1cccc2ccccc12)c1ccccc1 (configuration not stated) the growth inhibition was 14% (inactive). In the case of NC(CCCCCC(N)C(=O)O)C(=O)O (configuration not stated), the growth inhibition is reported as -146% (inactive). In the case of CN(C)CC(CN(C)C)C(=O)C1CCCCC1, the growth inhibition is reported as 90% (active). In the case of O=C1/C(=C/c2ccc([N+](=O)[O-])cc2)Sc2scc(-c3cccc([N+](=O)[O-])c3)[n+]21, the growth inhibition is reported as 98% (active). For CC(C)(C)c1cc(C(P(=O)(c2ccccc2)c2ccccc2)P(=O)(c2ccccc2)c2ccccc2)cc(C(C)(C)C)c1O, the growth inhibition was 96% (active). In the case of COC(=O)c1cc(=O)n(-c2ccccc2C(F)(F)F)c(SC)n1, the growth inhibition is reported as 91% (active). In the case of CSC(SC)=C1C(=O)NC(Cc2ccccc2)C1=O (configuration not stated), the growth inhibition is reported as 50% (inactive). With c1ccc(C(c2ccccc2)c2ccc3ccccc3n2)cc1 the growth inhibition was 91% (active). For CN(C)c1nc(N(C)C)nc([N+](C)(C)C)n1, the growth inhibition was -1% (inactive). In the case of CCCNC(=S)N/N=C(/C)c1nccc2ccccc12, the growth inhibition is reported as 86% (active). For OC(CN1CCc2ccccc2C1)c1ccc2ccccc2c1 (configuration not stated), the growth inhibition was 64% (inactive). In the case of Nc1nc(N)c2nc(CNc3ccc(C(=O)NC(CCC(=O)O)C(=O)O)cc3)ccc2n1 (configuration not stated), the growth inhibition is reported as -5% (inactive). In the case of O=c1c2ccccc2c2ccccc2n1O, the growth inhibition is reported as 92% (active). For CC(=O)N1c2ccccc2Sc2ccc3ccc(C(=O)CCl)cc3c21, the growth inhibition was 97% (active). For CC(NNC(=S)N1CC2CCC(CC2)C1)c1nccc2ccccc12 (configuration not stated), the growth inhibition was 96% (active). With O=C1O/C(=C(\Cc2ccccc2)c2ccccc2)N(c2ccccc2)C1=O the growth inhibition was 30% (inactive).
